Compound activity from PubChem.
TRPV1 potentiator – HTS Assay for Compounds that Act as Potentiators of the Vanilloid Receptor 1 | Transient receptor potential cation channel subfamily V member 1 (Homo sapiens), Q8NER1 | TRPV1-expressing cells, Fluo-8 calcium influx, capsaicin EC20 potentiation | potentiation, % at 8.33 µM | 320,000 tested, 0.02% active; in the data active = potentiation above about 80%; inconclusive = between about 30% and that limit; note: 0% is about no effect
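TRPV1-expressing cells were cultured overnight at 35.5C and loaded with Fluo-8 calcium dye for 40 to 90 min at room temperature. After a 10 s baseline, compound was added and calcium influx was read kinetically for 3 min (ex 480/em 520 nm).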
gsp agonist – qHTS for Agonist of gsp, the Etiologic Mutation Responsible for Fibrous Dysplasia/McCune-Albright Syndrome: qHTS; gsp mutant cells, cAMP HTRF, 30 min; AID 624287, 2012; 340,000 tested, 0.13% active; Potency, µM (doses to about 76.9 µM), inactives show top-dose activation (cAMP increase), actives largely listed as activators; active = well fitted activation curve with a large enough effect; inconclusive = small, poorly fitted or top-dose-only effect, or another doubt; inactive = no such curve, though single readings can be large or run the other way; cell line not stated here;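 note: phosphodiesterase inhibitor Ro 20-1724 added with compounds to block cAMP breakdown; potency is the fitted concentration of half-maximal effect; nearly all actives have a fitted effect of over 60% in size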
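Cells stably selected in G418 were plated at 2000/well, grown 16-24 hr, then given compounds in DMSO with the PDE inhibitor […] (300 uM solution added) for 30 min at 37C; cAMP was read by HTRF.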
gsp antag – qHTS for Antagonists of gsp, the Etiologic Mutation Responsible for Fibrous Dysplasia/McCune-Albright Syndrome: qHTS; AID 624288, 2012; 340,000 tested, 0.4% active; Potency, µM (titrated, usually from 76.9 µM), inactives show at the highest dose activity change, negative = inhibition, actives largely listed as inhibitors; gsp-mutant cells, cAMP HTRF, 30 min; calls by dose curve; cell line not stated here;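 note: intracellular cAMP measured with PDE inhibitor Ro 20-1724 present during compound exposure; potency is the fitted concentration of half-maximal effect; % is set by controls: 0 for no effect and ±100 for the full control effect; nearly all actives have a fitted effect of over 65% in size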
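HTRF cAMP measurement after 30 min RT detection following 30 min, 37C compound treatment alongside […] (added as 300 uM solution) in G418-selected cells seeded at 2000/well and grown 16–24 h.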
RXFP1 agonist – qHTS Assay for Agonists of the Relaxin Receptor RXFP1; HEK293T-RXFP1 cAMP TR-FRET, 30 min; response scale: percent of porcine relaxin response, buffer zero; Relaxin receptor 1 (Homo sapiens), Q9HBX9; 370,000 tested, 0.3% active; Potency, µM (titrated, usually from 57.5 µM), for the others: at the highest dose activation, actives largely listed as activators; AID 2676, 2010; active = well fitted activation curve with a large enough effect; inconclusive = small, poorly fitted or top-dose-only effect; note: potency is the fitted concentration of half-maximal effect; % is set by controls: 0 for no effect and ±100 for the full control effect; nearly all actives have a fitted effect of over 60% in size
Target sequence (Q9HBX9 whole entry, looked up): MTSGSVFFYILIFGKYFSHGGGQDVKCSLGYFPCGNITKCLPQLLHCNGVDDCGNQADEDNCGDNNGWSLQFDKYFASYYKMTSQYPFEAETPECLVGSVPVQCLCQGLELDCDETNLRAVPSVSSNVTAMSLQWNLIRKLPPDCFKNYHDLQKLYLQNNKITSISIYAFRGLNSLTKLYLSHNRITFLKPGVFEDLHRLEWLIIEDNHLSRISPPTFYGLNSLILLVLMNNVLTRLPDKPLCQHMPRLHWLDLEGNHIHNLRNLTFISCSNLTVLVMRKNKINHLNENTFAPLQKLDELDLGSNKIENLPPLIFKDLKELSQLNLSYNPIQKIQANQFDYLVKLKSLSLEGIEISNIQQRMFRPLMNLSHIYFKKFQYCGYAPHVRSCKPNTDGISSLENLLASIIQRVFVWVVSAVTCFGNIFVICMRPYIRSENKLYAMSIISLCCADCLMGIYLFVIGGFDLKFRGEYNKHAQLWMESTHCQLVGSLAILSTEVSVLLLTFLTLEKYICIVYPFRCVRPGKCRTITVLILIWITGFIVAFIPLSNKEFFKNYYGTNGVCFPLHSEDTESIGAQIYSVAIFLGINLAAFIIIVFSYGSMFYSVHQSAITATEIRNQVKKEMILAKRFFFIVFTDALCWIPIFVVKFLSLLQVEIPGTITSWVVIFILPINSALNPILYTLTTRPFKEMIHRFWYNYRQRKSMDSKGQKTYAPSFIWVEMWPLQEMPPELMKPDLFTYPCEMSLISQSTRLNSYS
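Agonist response is measured as cAMP accumulation in an RXFP1-transfected HEK293T line under PDE4 inhibition. Values are scaled between buffer-only and 29 nM porcine relaxin, and EC50s come from standard Hill equation fits.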
RXFP1 antagonist – qHTS Assay for Antagonists of the Relaxin Receptor RXFP1 | Relaxin receptor 1 (Homo sapiens), Q9HBX9 | HEK293-RXFP1, relaxin-stimulated cAMP HTRF, 30 min; hits give low values | activity change, negative = inhibition, % at 57.5 µM | 350,000 tested, 0.59% active | AID 1259400, 2018;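 active = activity change of -60% or lower, but not beyond a set lower limit; inconclusive = change between -60% and -40%, or beyond the set limit; inactive = change above -40%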; note: % is set by controls: 0 for no effect and ±100 for the full control effect
TRPV1 agonist – HTS Assay for Compounds that Act as Agonists of the Vanilloid Receptor 1. Transient receptor potential cation channel subfamily V member 1 (Homo sapiens), Q8NER1. TRPV1-expressing cells, Fluo-8 calcium influx, agonist mode. activation, % at 8.33 µM. 320,000 tested, 0.19% active; in the data active = activation above about 80%; inconclusive = between about 30% and that limit; note: 0% is about no effect
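Fluo-8 calcium influx in TRPV1-expressing cells, kinetic read (ex 480/em 520 nm). Compound added and read 3 min for agonist activity, followed by capsaicin at EC20 final and 2 min further read for enhancement.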
Active calls of the source: *; [ ] = remark or other dose. Compounds with a hit are over-represented: about 1.1% of the library has one in this group of screens.

What do the screens show for `COc1ccccc1NC(=O)N1CCCC(CNC(=O)c2ccccc2Cl)C1` (stereo not given)?
TRPV1 potentiator: 2.4; gsp agonist: -4.0%; gsp antag: 44.7µM*; RXFP1 agonist: 1.0%; RXFP1 antagonist: 10.8; TRPV1 agonist: 2.4

How did Nc1nc(-c2ccccc2)c(-c2ccccc2)s1 do in these assays?
TRPV1 potentiator: 3.3; gsp agonist: 1.2%; gsp antag: -31.1%; RXFP1 agonist: 2.1%; RXFP1 antagonist: 1.7; TRPV1 agonist: 19.2

How did CCCCNC(=O)COc1ccccc1C(=O)c1cc(C#N)c(=O)n(CCOC)c1 do in these assays?
TRPV1 potentiator: -11.7; gsp agonist: 8.5%; gsp antag: -13.8%; RXFP1 agonist: 4.8%; TRPV1 agonist: 3.8

Results for CCc1cccc2c(CCO)c[nH]c12 ?
RXFP1 antagonist: -9.3

What do the screens show for `CCC(CC)c1nnc(NC(=O)CN2C(=O)NC3(CCCC3)C2=O)s1`?
TRPV1 potentiator: -14.2; gsp agonist: -30.6%; gsp antag: -19.4%; RXFP1 agonist: 0.2%; RXFP1 antagonist: -6.8; TRPV1 agonist: -5.3

How did CC[C@@H]([C@H](C)O)n1ncn(-c2ccc(N3CCN(c4ccc(OC[C@@H]5CO[C@@](Cn6cncn6)(c6ccc(F)cc6F)C5)cc4)CC3)cc2)c1=O do in these assays?
RXFP1 antagonist: -19.8

Results for Cc1cccc(NC(=O)CN(C)S(=O)(=O)c2ccc(Br)cc2)n1 ?
TRPV1 potentiator: -8.5; gsp agonist: 1.4%; gsp antag: 6.8%; RXFP1 agonist: 0.5%; RXFP1 antagonist: 1.9; TRPV1 agonist: 7.1

How did COCCCNC(=O)CCn1c(=O)c2ccccc2n(CC(=O)Nc2cc(Cl)ccc2OC)c1=O do in these assays?
RXFP1 agonist: -1.7%

Results for CC(=O)Nc1ccc(S[C@@H](CCN2CC[C@H](O)CCC2=O)c2ccccc2)cc1 ?
TRPV1 potentiator: -2.8; gsp agonist: 5.7%; gsp antag: 50.1µM*; RXFP1 agonist: -3.5%; TRPV1 agonist: -1.0

Results for COc1ccc(CCNc2oc(COc3cccc(C)c3)nc2C#N)cc1OC ?
RXFP1 agonist: 0.4%; RXFP1 antagonist: -4.7

Results for Cc1cccc(N2CCN(C(=O)NC3CCCCC3)CC2C)c1 (stereo not given) ?
TRPV1 potentiator: -6.6; gsp agonist: inconclusive; gsp antag: 2.0%; RXFP1 agonist: 1.8%; RXFP1 antagonist: 6.8; TRPV1 agonist: 93.3*

What do the screens show for `Cc1cccc(C)c1Nc1c(-c2ccccc2F)nc2cccc(C)n12`?
TRPV1 potentiator: -10.9; RXFP1 agonist: 5.0%; RXFP1 antagonist: -100.1*; TRPV1 agonist: 20.9

Results for COc1ccc(NC(=O)c2ccc(-n3cncn3)c([N+](=O)[O-])c2)cc1 ?
TRPV1 potentiator: -19.3; gsp agonist: -12.0%; gsp antag: -6.8%; RXFP1 agonist: 3.6%; RXFP1 antagonist: 15.1; TRPV1 agonist: inconclusive

Results for CCN(c1cccc(C)c1)S(=O)(=O)c1cc(Br)cc2c1N(C(C)=O)C(C)C2 (stereo not given) ?
RXFP1 agonist: 1.3%

How did Cc1sc2ncn(CC(=O)NCC(=O)N(C)Cc3ccccc3)c(=O)c2c1C do in these assays?
TRPV1 potentiator: 0.6; gsp agonist: 11.2µM*; gsp antag: 8.1%; RXFP1 agonist: 4.1%; RXFP1 antagonist: -0.4; TRPV1 agonist: -0.7

Results for CCN(CC)S(=O)(=O)c1cccc(NC(=O)Nc2cccc(C(F)(F)F)c2)c1 ?
TRPV1 potentiator: 3.3; gsp agonist: -33.4%; gsp antag: 31.6µM*; RXFP1 agonist: -1.1%; RXFP1 antagonist: -15.5; TRPV1 agonist: 4.0

Results for CCCSS/C(CCO)=C(\C)N(C=O)Cc1cnc(C)nc1N ?
RXFP1 antagonist: 9.1

What do the screens show for `COc1ccc(NC(=O)c2cccc(N3C(=O)C4C5C=CC(C5)C4C3=O)c2)c(OC)c1` (stereo not given)?
TRPV1 potentiator: inconclusive; gsp agonist: -2.2%; gsp antag: -1.5%; RXFP1 agonist: -0.3%; RXFP1 antagonist: 7.2; TRPV1 agonist: -2.3

Results for COc1ccc(OC)c(-n2nnnc2SCC(=O)Nc2ccc(C(=O)N3CCCCC3)cc2)c1 ?
TRPV1 potentiator: 16.7; gsp agonist: -40.1%; gsp antag: inconclusive; RXFP1 agonist: -0.3%; RXFP1 antagonist: 0.0; TRPV1 agonist: 1.4

What do the screens show for `OC(CN1CCN(c2ccccn2)CC1)Cn1c2ccc(Cl)cc2c2cc(Cl)ccc21` (stereo not given)?
TRPV1 potentiator: 4.2; gsp agonist: 3.7%; gsp antag: 7.5%; RXFP1 agonist: -0.9%; RXFP1 antagonist: 5.3; TRPV1 agonist: -1.5

Results for CC(=O)Nc1cc(C(=O)N2CCCC2)ccc1Sc1ccc(Cl)cc1 ?
TRPV1 potentiator: 9.8; gsp agonist: 18.4%; gsp antag: 11.2µM*; RXFP1 agonist: 0.0%; RXFP1 antagonist: 1.4; TRPV1 agonist: -3.6

Results for COc1ccc(C(=O)NCc2ccncc2)cc1S(=O)(=O)N1CCOCC1 ?
TRPV1 potentiator: 1.7; gsp agonist: 17.5%; gsp antag: 4.0%; RXFP1 agonist: -0.6%; RXFP1 antagonist: -10.7; TRPV1 agonist: -1.7

What do the screens show for `Cc1cccc(N2CCN(C(=O)C3CCN(c4nnc(-n5cccc5)s4)CC3)CC2C)c1` (stereo not given)?
TRPV1 potentiator: -7.8; gsp agonist: -14.8%; gsp antag: 28.2µM*; RXFP1 agonist: 5.7%; RXFP1 antagonist: -67.5*; TRPV1 agonist: 13.8

Results for Cc1ccc(CNC(=O)CCc2c(C)nn(-c3ccc(N4CCCCC4)nn3)c2C)cc1 ?
RXFP1 agonist: 0.1%; RXFP1 antagonist: -1.0

How did S=c1[nH]cc(Oc2ccc(Cl)cc2Cl)c(=S)[nH]1 do in these assays?
gsp agonist: 20µM*; gsp antag: -4.1%; RXFP1 antagonist: 22.8

Results for CCC(C)(C)C1CCC(NC(=O)c2ccc(S(=O)(=O)N3CCOCC3)cc2)CC1 (stereo not given) ?
TRPV1 potentiator: -3.8; gsp agonist: -52.5%; gsp antag: -9.3%; RXFP1 agonist: 1.8%; RXFP1 antagonist: -9.0; TRPV1 agonist: 80.4*
